MCF10A rereplic: induces DNA re-replication in MCF 10a normal breast cells. MCF 10A DNA re-replication, Hoechst nuclear intensity, 48 h. Potency, µM (top dose mostly 46.1 µM), hits mostly activators. 350,000 tested, 2.9% active. AID 624296; also: nearly all actives have a fitted effect of over 50% in size
D3 ag: D3 dopamine receptor (human) agonism; 410,000 tested, 0.58% active; max activation, %; P35462; D3R DiscoveRx beta-arrestin cells, luminescence, 90 min; in the data active = max activation above about 30%
Target sequence (P35462 whole entry, looked up): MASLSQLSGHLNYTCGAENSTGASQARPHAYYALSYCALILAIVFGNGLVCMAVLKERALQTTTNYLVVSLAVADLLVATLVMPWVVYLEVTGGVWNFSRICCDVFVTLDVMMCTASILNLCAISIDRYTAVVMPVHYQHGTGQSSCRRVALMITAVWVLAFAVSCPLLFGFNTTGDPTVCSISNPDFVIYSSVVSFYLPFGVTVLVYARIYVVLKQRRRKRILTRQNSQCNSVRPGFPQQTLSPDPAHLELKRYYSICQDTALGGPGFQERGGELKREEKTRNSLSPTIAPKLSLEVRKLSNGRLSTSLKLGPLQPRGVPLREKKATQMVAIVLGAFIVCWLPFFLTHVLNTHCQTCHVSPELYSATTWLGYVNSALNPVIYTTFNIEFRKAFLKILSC
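Cells at 1500/well, incubated overnight, then treated with pinned compounds (dopamine as control) for 90 min at 37 degrees C. DiscoveRx reagent added for 30 - 60 minutes at room temperature; luminescence read.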
SW480 rereplic: induces DNA re-replication in SW480 colon adenocarcinoma cells; Potency, µM (highest dose often 46.1 µM), usual class: activators; 340,000 tested, 1.8% active; SW480 DNA re-replication, Hoechst DNA content imaging, 48 h; also: nearly all actives have a fitted effect of over 55% in size
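Image-based read-out: total Hoechst fluorescence of nuclei (405 nm excitation, 500-530 nm emission), with hits raising the fraction of high-intensity nuclei. SW480 colon cells incubated 48 hr with compounds at 37 C.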
KB-3-1 cytotox: kills parental KB-3-1 adenocarcinoma cells. KB-3-1 viability, CellTiter-Glo ATP luminescence, 72 h. Potency, µM (top dose mostly 46.1 µM), usual class: cytotoxic. 400,000 tested, 1.4% active; also: nearly all actives have a fitted effect of over 60% in size
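Parental KB-3-1 adenocarcinoma cells in phenol-red-free DMEM with 10% FBS were pin-treated with compounds at several concentrations, incubated 72 h at 37 °C, and viability read by CellTiter-Glo luminescence; concentration-effect curves were fitted after normalization.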
D3 antag: D3 dopamine receptor (human) antagonism; AID 652054; max response, negative = inhibition, %; D3R cells, DiscoveRx beta-arrestin luminescence, antagonist mode; stronger effect = lower value; P35462; 360,000 tested, 2.5% active; in the data active = max response below about -50%; inconclusive = no clear call, values can overlap the other calls
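Cells expressing the human receptor were seeded at 1500 cells/well, incubated overnight at 37 degrees C in 5% CO2, then exposed to library compounds with dopamine controls for 90 minutes at 37 degrees C before luminescent detection.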
KB-V1 MDR tox: KB-V1 MDR subline cytotoxicity | KB-V1 MDR cells viability, CellTiter-Glo, 72 h | Potency, µM (doses to about 46.1 µM), actives largely listed as cytotoxic | 400,000 tested, 3.4% active; also: nearly all actives have a fitted effect of over 60% in size
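Cytotoxicity via CellTiter-Glo luminescence after 72 h compound exposure at 37 degrees C. Cells: drug-selected KB-V1 line, DMEM phenol-red free plus 10% FBS. Compounds tested at multiple concentrations; normalized data fitted to concentration-effect curves.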
A number is an active result; . = inactive; ? = inconclusive; / = no result given; ! = a repeat was not active; [ ] = dose if it differs, or a comment. The list is not random: actives were taken first. Their share in the collection is about 8.9%. Unless noted, calls follow the shape of the dose curve; as a rule, active = well fitted curve in the direction sought with a large enough effect; inconclusive = small, poorly fitted or top-dose-only effect, or another doubt; inactive = no such curve, though single readings can be large; an effect the other way counts as inactive or inconclusive.

SMILES | MCF10A rereplic | D3 ag | SW480 rereplic | KB-3-1 cytotox | D3 antag | KB-V1 MDR tox
c1ccc2sc(SSc3nc4ccccc4s3)nc2c1 | . | . | . | / | / | /
COc1ccccc1CNCC(O)(c1ccc(Cl)cc1)c1ccc(Cl)cc1 | ? | . | 15µM | . | -83 | ?
COc1cc(NC(=O)c2cc3nc(-c4ccccc4)cc(-c4ccccc4)n3n2)c(OC)cc1Cl | / | . | / | / | / | /
COc1cccc(NC(=O)CN(C)C(=O)Cc2cccc3ccccc23)c1 | . | . | . | . | . | .
Cn1c(=O)c2c(nc(C3CC4C5CCC(C5)C4C3)n2C)n(C)c1=O (configuration not stated) | . | . | . | . | . | 15µM
CC(C)(C)NC(=O)NC(=O)CN1CCN(C(c2ccccc2)c2ccccc2)CC1 | . | . | . | . | . | 20.6µM
CCCCCCCOC(=O)C[N+](C)(C)CCOC1CC2CCC1(C)C2(C)C (configuration not stated) | ? | . | ? | 21µM | . | .
O=C(Nc1cccc([N+](=O)[O-])c1)c1ccc([N+](=O)[O-])o1 | / | . | / | . | . | ?
COc1ccc(C(CNC(=O)c2cccc(S(=O)(=O)N3CCCCC3)c2)N2CCCC2)cc1 (configuration not stated) | . | . | . | ? | -51 | ?
Cc1cc(Cl)ccc1OCC(=O)Nc1ccccc1N1CCOCC1 | . | . | . | ? | . | 15µM
COc1ccc(Cc2nnc(NC(=O)c3cccc(C)c3)s2)cc1 | . | . | . | . | . | .
C#Cc1ccc(NC(=O)C2(C)CCN2C(=O)c2cc(C)n(C)n2)cc1 (configuration not stated) | / | . | / | . | . | .
Cc1nn2c(NCc3ccccn3)c3c(nc2c1-c1ccccc1)CCC3 | . | . | ? | ? | ? | 9.2µM
O=C(CSc1ccc(Cl)cc1)N1CCN(c2ncc(C(F)(F)F)cc2Cl)CC1 | ? | . | . | . | . | 15µM
CCc1ccc(C2=NN(C(C)=O)C(c3ccco3)C2)cc1 (configuration not stated) | ? | . | . | ? | . | .
Fc1ccc2nc(Nc3nc4c(F)cc(F)cc4s3)sc2c1 | 15µM | . | . | ? | . | ?
Cc1cccc(N(CC(=O)NCCc2ccccc2)S(=O)(=O)c2ccccc2)c1C | / | . | / | ? | / | ?
NC(=O)[C@H]1CC2(CC(c3cccc(NC(=O)COc4ccc(Cl)cc4)c3)=NO2)CN1C(=O)c1ccccc1C(=O)c1ccccc1 (some centres not stated) | ? | . | . | 21µM | . | .
COc1cc(C)ccc1OCCCn1c(-c2ccc(Cl)cc2)nc2ccccc2c1=O | / | . | / | . | / | ?
CCOC(=O)c1c(NC(=O)c2ccoc2C)sc2c1CCC2 | ? | . | . | . | . | 21µM
Cc1ccc(S(=O)(=O)c2cc3ccccc3oc2=Nc2ccc3c(c2)OCO3)cc1 | . | . | . | . | . | .
CCOC(=O)c1[nH]c(C)c(C(=O)Nc2ccc(C)c(Cl)c2)c1C | 21µM | . | ? | ? | . | .
COc1ccc(-c2cc(C(F)(F)F)nc(SCC(=O)NCC(C)C)n2)cc1OC | / | . | / | / | / | /
CCN(CC)CCNC(=O)c1ccc(Sc2ccc(Cl)cc2)c(NC(C)=O)c1 | . | . | . | . | -77 | .
CCOC(=O)C1(CCc2ccccc2)CCN(Cc2ccc(OC)cc2)CC1 | . | . | . | . | . | .
SMILES | MCF10A rereplic | D3 ag | SW480 rereplic | KB-3-1 cytotox | D3 antag | KB-V1 MDR tox
COc1cc(/C=N/NC(=O)c2ccncc2)ccc1OC(=O)c1cccc(Br)c1 | . | . | . | . | . | .
COc1cc(NC(=O)N2CCC(CN3CCCC3)CC2)cc(OC)c1OC | / | . | / | / | / | /
Cc1c(Cl)cccc1-n1ncc(C(=O)NCc2cccs2)c1C1CCN(C(=O)OC(C)(C)C)CC1 | / | . | / | . | / | .
CC(C)(C)c1ccc(S(=O)(=O)NCc2nc3cccnc3n2Cc2ccccc2Cl)cc1 | / | . | / | / | / | /
C=CCOc1ccc(CN(C)C(=O)CNC(=O)c2ccc(-c3ccccc3)cc2)cc1 | . | . | ? | 4.6µM | . | 2.3µM
COc1cccc(NC(=O)Cn2nc3c4ccccc4n(Cc4cccc(F)c4)cc-3c2=O)c1 | / | . | / | . | / | .
O=C(CCS(=O)(=O)c1ccccc1)Nc1nc(-c2cccs2)cs1 | ? | . | ? | . | . | 23.1µM
O=C(CCCCn1c(=O)c2ccccc2n(Cc2ccc(F)cc2)c1=O)NCc1ccco1 | 18µM | . | ? | 12µM | . | 5.8µM
CCOc1ccc(S(=O)(=O)Nc2cccc(C(=O)N3CCN(c4ccccc4O)CC3)c2)cc1 | ? | . | . | . | . | 20.6µM
CCCC(=O)N(Cc1cc(=O)[nH]c2ccccc12)c1ccc(C)cc1C | . | . | . | . | . | .
CCN(CC(=O)Nc1c(F)cccc1F)C(=O)CCC(=O)c1ccc(F)cc1 | . | . | . | . | . | .
Cc1cccc(C(=O)NC2(C(F)(F)F)N=C(c3ccccc3)N(Cc3ccccc3)C2=O)c1 (configuration not stated) | / | . | / | . | / | .
CC(=O)N1N=C(c2ccc(NS(=O)(=O)c3ccccc3)cc2)CC1c1ccco1 (configuration not stated) | ? | . | 12µM | ? | . | .
Cc1cccc(N(C(=O)CNC(=O)c2cccs2)C(C(=O)NC2CCCC2)c2cccnc2)c1 (configuration not stated) | . | . | . | . | . | ?
COc1ccc(Nc2nc3ccccc3n3cnnc23)cc1 | ? | . | . | . | . | 13µM
Cc1ccc(NC(=O)/C=C/c2ccc3c(c2)OCO3)nc1 | ? | . | / | 7.31µM | . | .
CCC1CCCCN1CCCCOc1cccc(Cl)c1 (configuration not stated) | . | . | . | . | -96.2 | .
COc1ccc(OC)c(-c2nnc3n2N=C(c2ccc(OC(F)F)c(OCC4CC4)c2)CS3)c1 | ? | / | ? | 5.8µM | / | ?
CC(=O)Nc1c(-c2ccccc2)c2cc(Br)ccc2[nH]c1=O | 0.73µM | . | . | . | . | .
CS(=O)(=O)Nc1cccc(C2=NN(C(=O)c3ccco3)C(c3ccco3)C2)c1 (configuration not stated) | ? | . | ? | ? | . | .
CN(C)c1ccc(-c2ccnc3c2CC(C)(C(=O)NCc2cccs2)O3)cc1 (configuration not stated) | / | . | / | ? | . | .
Cc1ccc(C(=O)N2c3ccccc3Sc3ccccc32)cc1 | / | . | / | ? | . | ?
O=S(=O)(Nc1nc2ccccc2nc1N1CCN(c2ccccc2)CC1)c1ccc(F)cc1 | . | . | . | ? | . | 5.2µM
O=C(c1cc(COc2ccc3ncccc3c2)on1)N1CCC(O)CC1 | . | . | . | ? | . | .
CCC(C)Sc1cccc(-c2nc3ccc(C)cn3c2NC2CCCCC2)c1 (configuration not stated) | ? | 53.3! | .[9.22 µM] | . | . | ?
